Assay outcomes as filed in PubChem.
Rows were chosen to be rich in hits. Some 19% of all compounds tested hit in one or more screens of this group.
TDP1 cell noCPT – qHTS for Inhibitors of human tyrosyl-DNA phosphodiesterase 1 (TDP1): qHTS in cells in absence of CPT; DT40 Tdp1-/- hTDP1 cells, no CPT, ATP luminescence, 48 h; AID 686978, 2013; Potency, µM (titrated, usually from 46.2 µM), for the others: at the top dose activity change, negative = growth inhibition, hits mostly inhibitors; hit rate 15% among 420,000; note: potency is the fitted concentration of half-maximal effect; nearly all actives have a fitted effect of over 55% in size
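Compound effects on proliferation are scored in DT40 Tdp1-/-;hTDP1 cells in the absence of CPT. ATP levels (CellTiter-Glo luminescence) are recorded after a ≥48 hr, 37 °C incubation.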
HT1080NT lethal – kills 2HG-producing HT-1080-NT fibrosarcoma cells | HT-1080-NT fibrosarcoma viability, CellTiter-Glo ATP luminescence, 48 h | Potency, µM (series often up to 46.1 µM), for the others: at the highest dose activity, negative = less viability, actives largely listed as cytotoxic | hit rate 1.6% among 360,000 | AID 686970;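 note: NT is the 2HG producing partner of a matched IDH1 knockdown line; potency is the fitted concentration of half-maximal effect; 0% = DMSO-treated cells and -100% = media-only wells without cells; nearly all actives have a fitted effect of over 55% in size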
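750 cells/well, RPMI + 5% FBS; 2 h settle, compound pin-transfer, 48 h at 37 degrees C. CellTiter-Glo 10 min RT, luminescence. Normalized to DMSO and media-only wells.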
IL1B secr inh – blocks inflammasome-driven IL-1 beta release; AID 743279; THP-1 LPS/ATP IL-1B secretion, AlphaLISA, 16 h; stronger effect = lower value; hit rate 4.7% among 360,000; activity change, % at 57.5 µM; in the data active = activity change below about -50%; inconclusive = mostly about -30% to -49%
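Secreted IL-1B measured by AlphaLISA bead assay after 16 h compound exposure of THP-1 cells; compounds (final up to 57.5 uM) added 1 h before LPS (250 ng/mL) and ATP (1.25 mM) stimulation; lower signal means less secretion.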
TDP1 cell CPT – DT40-hTDP1 cell growth loss with CPT. chicken DT40 Tdp1-/-;hTDP1 cells + 20 nM CPT, ATP luminescence, 48 h. Potency, µM (series often up to 46.2 µM), for inactives: top-dose activity change, negative = growth inhibition, usual class: inhibitors. hit rate 12% among 420,000. AID 686979; note: potency is the fitted concentration of half-maximal effect; nearly all actives have a fitted effect of over 55% in size
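Chicken DT40 Tdp1-/- cells stably complemented with human TDP1 were seeded at 400 cells/well in medium containing 20 nM camptothecin, exposed to pin-transferred compounds, and grown at 37 °C for at least 48 hr. Viability was read as ATP luminescence.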
HT1080 IDH1KD tx – toxicity to HT-1080 IDH1 knockdown cells (counter line) | HT-1080 IDH1 knockdown viability, ATP luminescence, 48 h | AID 686971 | Potency, µM (top dose mostly 46.1 µM), for the others: at the top dose activity, negative = toxicity, hits mostly cytotoxic | hit rate 2% among 360,000;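 note: potency is the fitted concentration of half-maximal effect; 0% = DMSO wells and -100% = cell-free medium wells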
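IDH1KD HT-1080 cells, 750/well, RPMI + 5% FBS; compound pinned after 2 h settling; 48 h, 37 °C; CellTiter-Glo luminescence; % activity normalised to DMSO and no-cell wells; curves fitted, classed by r2 and efficacy.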
An asterisk follows results filed as active. Unless noted, calls come from the whole dose curve; as a rule, active = well fitted curve in the direction sought with a large enough effect; inconclusive = small, poorly fitted or top-dose-only effect, or another doubt; inactive = no such curve, though single readings can be large; an effect the other way counts as inactive or inconclusive. Unless noted, % is set by controls: 0 for no effect and ±100 for the full control effect.

Results for CCC(C)NC(=O)CSc1nnc(-c2cc(-c3cccs3)nc3ccccc23)o1 (centres undefined) ?
TDP1 cell noCPT: 18.4µM*; HT1080NT lethal: 0.5%; IL1B secr inh: -10.4; TDP1 cell CPT: inconclusive; HT1080 IDH1KD tx: -4.3%

What do the screens show for `COc1cc(-c2cc(NC=O)c3ncc(-c4cccc(C(=O)N(C)C)c4)n3c2)cc(OC)c1OC`?
TDP1 cell noCPT: 14.6µM*; HT1080NT lethal: -22.7%; IL1B secr inh: 1.0; TDP1 cell CPT: inconclusive; HT1080 IDH1KD tx: -10.0%

How did COc1ccccc1-c1noc(-c2ccncc2)n1 do in these assays?
TDP1 cell noCPT: -19.1%; HT1080NT lethal: -12.3%; IL1B secr inh: -15.5; TDP1 cell CPT: -3.4%; HT1080 IDH1KD tx: -12.4%

What do the screens show for `COc1cc(CNCc2ccccc2)c(Br)cc1OC1CCCC1`?
TDP1 cell noCPT: inconclusive; HT1080NT lethal: inconclusive; IL1B secr inh: -54.9*; TDP1 cell CPT: inconclusive; HT1080 IDH1KD tx: inconclusive

How did NCc1csc(Nc2cc(Oc3ccccc3)ncn2)n1 do in these assays?
TDP1 cell noCPT: inconclusive; HT1080NT lethal: -3.1%; IL1B secr inh: 12.1; TDP1 cell CPT: inconclusive; HT1080 IDH1KD tx: 23.5%

How did CCc1cc(C(=O)Nc2cc(S(=O)(=O)N3CCCCC3)ccc2N2CCN(C)CC2)sc1C do in these assays?
TDP1 cell noCPT: 4.11µM*; HT1080NT lethal: inconclusive; IL1B secr inh: -70.4*; TDP1 cell CPT: 4.61µM*; HT1080 IDH1KD tx: inconclusive

What do the screens show for `COc1cccc(NC(=O)C(Sc2nnc(-c3ccncc3)n2-c2ccc(Cl)cc2)c2ccccc2)c1` (centres undefined)?
TDP1 cell noCPT: 20.6µM*; HT1080NT lethal: inconclusive; IL1B secr inh: -9.4; TDP1 cell CPT: 16.4µM*; HT1080 IDH1KD tx: inconclusive

Results for CN1C(=O)[C@H]2[C@@H](/C=C/c3ccccc3)N3C(=O)CN(Cc4ccccn4)C(=O)[C@@]3(C)[C@H]2C1=O ?
TDP1 cell noCPT: -4.4%; HT1080NT lethal: 12.6%; IL1B secr inh: 19.0; TDP1 cell CPT: 0.8%; HT1080 IDH1KD tx: 11.9%

What do the screens show for `Cc1noc(C)c1-c1ccc(C(=O)NCC(C)C)c2occc12`?
TDP1 cell noCPT: inconclusive; HT1080NT lethal: 11.2%; IL1B secr inh: -1.0; TDP1 cell CPT: inconclusive; HT1080 IDH1KD tx: 4.7%

Results for Cc1c(C(=O)N(C)Cc2cccc3ncccc23)cnn1-c1nccc(-c2ccccc2F)n1 ?
TDP1 cell noCPT: -28.2%; TDP1 cell CPT: -2.6%

How did Cc1nn(-c2ccccc2)c(C)c1C(=O)OCC(=O)Nc1ccccc1 do in these assays?
TDP1 cell noCPT: -26.7%; HT1080NT lethal: 0.9%; IL1B secr inh: -12.8; TDP1 cell CPT: inconclusive; HT1080 IDH1KD tx: -13.8%

Results for CCCCC[C@@H](C)N1C[C@@H](COCc2ccccc2)Oc2cc(N3CC[C@@H](O)C3)ccc2S1(=O)=O ?
TDP1 cell noCPT: 16.4µM*; HT1080NT lethal: inconclusive; IL1B secr inh: -6.0; TDP1 cell CPT: inconclusive; HT1080 IDH1KD tx: inconclusive

What do the screens show for `O=C(c1ccc([N+](=O)[O-])cc1)N1CCN(Cc2ccccc2)CC1`?
TDP1 cell noCPT: -11.7%; HT1080NT lethal: 4.6%; IL1B secr inh: 18.6; TDP1 cell CPT: -12.4%; HT1080 IDH1KD tx: 2.2%

Results for O=S(=O)(c1ccccc1)N1N=C(c2ccc(Br)cc2)CC1c1ccco1 (centres undefined) ?
TDP1 cell noCPT: 16.4µM*; HT1080NT lethal: -1.3%; IL1B secr inh: inconclusive; TDP1 cell CPT: 16.4µM*; HT1080 IDH1KD tx: -13.3%

How did COc1cc(OC)c(/C=N/NC(=O)c2ccc(Cn3nc([N+](=O)[O-])cc3C)cc2)c(OC)c1 do in these assays?
TDP1 cell noCPT: -4.1%; HT1080NT lethal: -2.2%; IL1B secr inh: -13.8; TDP1 cell CPT: 1.4%; HT1080 IDH1KD tx: -0.2%

What do the screens show for `Cc1ccc(N=Nc2ccc(O)c3ncccc23)cc1`?
TDP1 cell noCPT: 13µM*; HT1080NT lethal: inconclusive; IL1B secr inh: 2.1; TDP1 cell CPT: 13µM*; HT1080 IDH1KD tx: 1.64µM*

How did O=[N+]([O-])c1ccccc1CN1CCN(c2ncccn2)CC1 do in these assays?
TDP1 cell noCPT: inconclusive; HT1080NT lethal: -3.8%; IL1B secr inh: 35.5; TDP1 cell CPT: -10.6%; HT1080 IDH1KD tx: 0.8%

Results for COc1ccc(C(=O)C2CCCN(Cc3c[nH]c4ccccc34)C2)c(OC)c1 (centres undefined) ?
TDP1 cell noCPT: 9.2µM*; HT1080NT lethal: inconclusive; IL1B secr inh: inconclusive; TDP1 cell CPT: 7.31µM*; HT1080 IDH1KD tx: inconclusive

How did O=C(CSc1ccc2c(c1)OCCO2)Nc1ccc2c(c1)OCO2 do in these assays?
TDP1 cell noCPT: inconclusive; HT1080NT lethal: 0.8%; IL1B secr inh: -4.6; TDP1 cell CPT: inconclusive; HT1080 IDH1KD tx: 0.2%
